Test results published in the supplement of paper PMC11732987, “Enantioselective OTUD7B fragment discovery through chemoproteomics screening and high-throughput optimisation” (Communications Chemistry, 2025).
Values without a mark were called inactive.

These targets were tested with ClCC(=O)N1CCC(CC#N)C1 (assay: log2 ratio of Biotin-Ahx-Ub-VS probe labelling (compound/DMSO); higher = less target engagement, active = hit call of the paper (q ≤ 0.05, log2 ratio ≤ -1)). Conditions: compound concentration: 50uM; treatment time: 3 h.
Procedure: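 Round 2 competitive ABPP in HEK293T lysate. Purified HTC-D2B compounds were tested at 50 and 200 µM for 3 h, followed by Biotin-Ahx-Ub-VS enrichment and diaPASEF LC-MS/MS. Values are the average log2 ratio (compound/DMSO) from an unpaired t-test (n=3 treated, n=26 DMSO).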

UniProt Q93009, sequence (Q93009 whole entry, looked up): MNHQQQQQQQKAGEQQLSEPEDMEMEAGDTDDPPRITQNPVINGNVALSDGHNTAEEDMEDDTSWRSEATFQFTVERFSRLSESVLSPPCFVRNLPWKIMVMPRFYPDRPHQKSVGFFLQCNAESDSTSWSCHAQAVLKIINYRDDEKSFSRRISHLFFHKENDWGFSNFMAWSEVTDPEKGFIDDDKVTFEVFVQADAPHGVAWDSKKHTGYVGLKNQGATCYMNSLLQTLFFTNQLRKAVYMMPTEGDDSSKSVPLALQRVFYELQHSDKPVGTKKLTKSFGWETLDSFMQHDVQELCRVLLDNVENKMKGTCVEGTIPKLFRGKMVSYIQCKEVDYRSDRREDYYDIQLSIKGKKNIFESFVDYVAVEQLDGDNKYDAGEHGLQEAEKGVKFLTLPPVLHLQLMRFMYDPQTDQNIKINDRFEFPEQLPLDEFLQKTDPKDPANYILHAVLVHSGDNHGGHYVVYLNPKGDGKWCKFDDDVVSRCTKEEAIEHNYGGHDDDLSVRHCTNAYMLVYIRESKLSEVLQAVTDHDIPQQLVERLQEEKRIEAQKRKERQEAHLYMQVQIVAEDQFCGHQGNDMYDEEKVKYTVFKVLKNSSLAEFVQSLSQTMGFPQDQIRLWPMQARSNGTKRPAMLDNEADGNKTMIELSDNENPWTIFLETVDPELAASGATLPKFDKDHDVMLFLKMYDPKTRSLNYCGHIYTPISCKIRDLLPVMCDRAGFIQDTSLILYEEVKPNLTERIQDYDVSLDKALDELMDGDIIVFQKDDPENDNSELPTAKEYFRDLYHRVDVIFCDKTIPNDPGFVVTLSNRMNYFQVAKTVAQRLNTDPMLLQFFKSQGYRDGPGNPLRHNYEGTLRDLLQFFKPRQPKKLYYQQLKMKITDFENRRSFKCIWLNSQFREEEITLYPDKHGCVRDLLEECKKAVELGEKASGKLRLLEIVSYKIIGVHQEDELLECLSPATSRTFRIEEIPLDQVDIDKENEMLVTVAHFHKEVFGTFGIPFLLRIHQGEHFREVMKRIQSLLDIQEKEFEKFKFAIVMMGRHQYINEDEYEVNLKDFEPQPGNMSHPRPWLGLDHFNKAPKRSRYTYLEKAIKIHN
UniProt Q93008, sequence (Q93008 whole entry): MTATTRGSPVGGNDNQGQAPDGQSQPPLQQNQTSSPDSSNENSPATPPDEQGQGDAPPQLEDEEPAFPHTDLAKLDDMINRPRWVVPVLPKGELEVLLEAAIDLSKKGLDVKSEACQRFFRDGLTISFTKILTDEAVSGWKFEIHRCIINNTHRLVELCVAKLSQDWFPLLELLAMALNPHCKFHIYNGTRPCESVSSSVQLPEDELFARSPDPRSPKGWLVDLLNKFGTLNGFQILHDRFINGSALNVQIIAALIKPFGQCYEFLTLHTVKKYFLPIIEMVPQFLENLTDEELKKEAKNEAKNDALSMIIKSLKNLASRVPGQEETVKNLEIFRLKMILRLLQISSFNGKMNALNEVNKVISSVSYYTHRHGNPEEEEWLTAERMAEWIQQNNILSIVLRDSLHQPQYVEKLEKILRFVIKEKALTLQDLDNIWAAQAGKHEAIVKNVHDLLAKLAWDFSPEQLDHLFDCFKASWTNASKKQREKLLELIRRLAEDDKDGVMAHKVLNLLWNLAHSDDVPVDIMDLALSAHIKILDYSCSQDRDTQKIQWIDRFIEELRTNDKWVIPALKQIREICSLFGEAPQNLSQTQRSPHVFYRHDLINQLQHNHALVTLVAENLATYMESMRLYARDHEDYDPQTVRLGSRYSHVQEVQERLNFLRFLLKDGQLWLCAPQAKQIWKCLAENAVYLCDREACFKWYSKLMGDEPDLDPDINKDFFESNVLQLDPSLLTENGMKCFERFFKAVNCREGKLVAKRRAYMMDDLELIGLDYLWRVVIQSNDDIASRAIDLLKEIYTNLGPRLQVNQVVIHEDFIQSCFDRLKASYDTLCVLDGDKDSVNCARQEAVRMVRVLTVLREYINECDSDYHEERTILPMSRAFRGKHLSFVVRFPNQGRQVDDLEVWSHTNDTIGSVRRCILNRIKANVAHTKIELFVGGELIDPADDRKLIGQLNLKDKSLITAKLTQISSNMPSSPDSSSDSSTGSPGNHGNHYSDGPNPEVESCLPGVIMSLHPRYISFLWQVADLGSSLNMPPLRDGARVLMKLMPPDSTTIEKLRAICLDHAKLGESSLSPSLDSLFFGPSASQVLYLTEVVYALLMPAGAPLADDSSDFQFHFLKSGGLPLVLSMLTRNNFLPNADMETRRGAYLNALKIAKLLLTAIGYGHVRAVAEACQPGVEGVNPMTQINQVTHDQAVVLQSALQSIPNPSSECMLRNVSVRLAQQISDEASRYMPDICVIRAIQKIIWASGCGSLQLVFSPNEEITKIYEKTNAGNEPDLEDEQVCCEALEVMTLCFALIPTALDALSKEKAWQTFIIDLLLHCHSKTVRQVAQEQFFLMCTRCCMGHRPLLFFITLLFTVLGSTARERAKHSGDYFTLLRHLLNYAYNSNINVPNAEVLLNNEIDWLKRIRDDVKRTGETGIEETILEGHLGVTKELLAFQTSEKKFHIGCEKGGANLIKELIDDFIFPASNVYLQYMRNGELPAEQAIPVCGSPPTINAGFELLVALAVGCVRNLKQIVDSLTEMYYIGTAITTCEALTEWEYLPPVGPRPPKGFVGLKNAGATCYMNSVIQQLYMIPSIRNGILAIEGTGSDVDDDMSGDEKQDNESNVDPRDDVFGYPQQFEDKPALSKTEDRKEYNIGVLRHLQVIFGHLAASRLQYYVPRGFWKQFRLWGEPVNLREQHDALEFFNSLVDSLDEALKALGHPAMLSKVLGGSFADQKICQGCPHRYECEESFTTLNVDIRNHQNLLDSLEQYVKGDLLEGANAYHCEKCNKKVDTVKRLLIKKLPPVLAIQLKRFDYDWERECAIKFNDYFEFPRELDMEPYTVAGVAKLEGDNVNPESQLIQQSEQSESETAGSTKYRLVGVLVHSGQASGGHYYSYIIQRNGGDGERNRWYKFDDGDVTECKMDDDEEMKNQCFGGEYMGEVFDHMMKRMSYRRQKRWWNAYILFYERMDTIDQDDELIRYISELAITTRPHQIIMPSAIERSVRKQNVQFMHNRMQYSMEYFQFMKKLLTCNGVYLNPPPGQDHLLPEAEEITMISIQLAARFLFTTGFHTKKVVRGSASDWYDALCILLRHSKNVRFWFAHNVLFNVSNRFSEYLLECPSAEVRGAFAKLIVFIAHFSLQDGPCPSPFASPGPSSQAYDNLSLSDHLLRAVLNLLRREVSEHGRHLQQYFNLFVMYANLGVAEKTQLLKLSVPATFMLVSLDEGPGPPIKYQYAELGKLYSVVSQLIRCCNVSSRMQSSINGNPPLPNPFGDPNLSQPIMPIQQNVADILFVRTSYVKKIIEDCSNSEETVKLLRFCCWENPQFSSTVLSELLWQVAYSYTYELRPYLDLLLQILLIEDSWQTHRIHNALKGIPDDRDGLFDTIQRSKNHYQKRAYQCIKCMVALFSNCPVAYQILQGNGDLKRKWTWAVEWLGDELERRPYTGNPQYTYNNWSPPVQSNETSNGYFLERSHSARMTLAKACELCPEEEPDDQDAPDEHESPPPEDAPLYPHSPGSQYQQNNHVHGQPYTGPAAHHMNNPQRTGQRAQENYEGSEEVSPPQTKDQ
UniProt Q4G0A6, sequence (Q4G0A6 whole entry): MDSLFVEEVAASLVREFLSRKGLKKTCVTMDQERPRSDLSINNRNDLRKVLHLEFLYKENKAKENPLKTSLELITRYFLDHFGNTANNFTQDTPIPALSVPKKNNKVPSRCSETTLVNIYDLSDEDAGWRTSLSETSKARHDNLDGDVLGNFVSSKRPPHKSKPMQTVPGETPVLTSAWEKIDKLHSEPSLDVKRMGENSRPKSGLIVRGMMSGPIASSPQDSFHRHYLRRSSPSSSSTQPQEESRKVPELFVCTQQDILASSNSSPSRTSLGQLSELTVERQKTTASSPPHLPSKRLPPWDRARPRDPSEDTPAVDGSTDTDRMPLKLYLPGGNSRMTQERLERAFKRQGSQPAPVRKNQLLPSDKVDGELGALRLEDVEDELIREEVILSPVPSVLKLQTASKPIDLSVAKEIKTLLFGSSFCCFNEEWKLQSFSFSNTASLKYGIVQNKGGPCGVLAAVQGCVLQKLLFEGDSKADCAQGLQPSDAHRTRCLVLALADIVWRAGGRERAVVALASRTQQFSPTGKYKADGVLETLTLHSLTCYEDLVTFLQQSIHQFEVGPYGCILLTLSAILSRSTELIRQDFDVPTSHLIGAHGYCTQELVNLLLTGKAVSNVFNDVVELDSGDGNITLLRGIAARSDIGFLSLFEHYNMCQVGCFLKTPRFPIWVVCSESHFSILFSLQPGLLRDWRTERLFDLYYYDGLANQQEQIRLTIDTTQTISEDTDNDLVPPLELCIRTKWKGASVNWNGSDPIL
UniProt Q96FW1, sequence (Q96FW1 whole entry): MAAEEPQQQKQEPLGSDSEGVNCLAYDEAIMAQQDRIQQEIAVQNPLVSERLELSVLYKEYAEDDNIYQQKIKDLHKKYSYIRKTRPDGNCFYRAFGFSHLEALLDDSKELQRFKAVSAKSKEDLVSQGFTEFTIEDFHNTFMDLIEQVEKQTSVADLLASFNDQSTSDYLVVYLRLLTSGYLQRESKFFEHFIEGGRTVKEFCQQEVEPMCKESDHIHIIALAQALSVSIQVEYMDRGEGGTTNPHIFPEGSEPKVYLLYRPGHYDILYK
UniProt Q5T2D3, sequence (Q5T2D3 whole entry): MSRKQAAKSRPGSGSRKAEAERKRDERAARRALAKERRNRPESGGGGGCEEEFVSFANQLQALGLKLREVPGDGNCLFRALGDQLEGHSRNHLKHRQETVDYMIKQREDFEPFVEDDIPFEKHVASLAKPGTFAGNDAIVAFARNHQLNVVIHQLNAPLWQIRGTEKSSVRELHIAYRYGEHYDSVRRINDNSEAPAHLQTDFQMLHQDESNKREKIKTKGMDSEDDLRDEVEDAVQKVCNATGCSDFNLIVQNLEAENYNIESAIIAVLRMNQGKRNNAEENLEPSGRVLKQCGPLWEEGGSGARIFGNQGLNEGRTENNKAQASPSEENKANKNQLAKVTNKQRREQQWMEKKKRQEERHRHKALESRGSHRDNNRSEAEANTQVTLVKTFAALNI

Target | log2 ratio of Biotin-Ahx-Ub-VS probe labelling
EIF3H (UniProt O15372) | 0.0416
USP9X (UniProt Q93008) | 0.0276
OTUB1 (UniProt Q96FW1) | -0.024
UniProt Q70EL2 | -0.0717
MINDY4 (UniProt Q4G0A6) | 0.173
PSMD7 (UniProt P51665) | 0.408
USP7 (UniProt Q93009) | -0.141
UniProt Q5T2D3 | -0.206
VCPIP1 (UniProt Q96JH7) | -0.405

Same assay, conditions: compound concentration: 200uM; treatment time: 3 h

Target | log2 ratio of Biotin-Ahx-Ub-VS probe labelling
EIF3H (UniProt O15372) | 0.0793
USP9X (UniProt Q93008) | -0.109
OTUB1 (UniProt Q96FW1) | -0.102
UniProt Q70EL2 | -0.437
MINDY4 (UniProt Q4G0A6) | -0.0819
PSMD7 (UniProt P51665) | 0.631
USP7 (UniProt Q93009) | -0.201
UniProt Q5T2D3 | -0.203
VCPIP1 (UniProt Q96JH7) | -0.311
